Assay [1] can be described thus: HepG2 liver cancer cell viability effects, profiling panel, resazurin fluorescence, 24 h, PK04 Diversity Set (AID 1172). Also: test concentration not given here. To be noted: higher = more signal.
A short description of assay [2]: basal S. cerevisiae growth modulation, no modifier, primary screen, OD600, strain BY4716, 24 h, basal condition (AID 1173). As to conditions: OD600, 24 h, higher = more signal, called active from +8 up or from −8 down.
A short description of assay [3]: MM1S myeloma cell viability, profiling panel, resazurin fluorescence, basal, 24 h, PK04 Diversity Set (AID 1174).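 Also: MM1S multiple myeloma cell line; test concentration not given here.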 As to conditions: higher = more signal, called active from +8 up or from −8 down.
Assay [4] deals with Dihydroorotate dehydrogenase (quinone), mitochondrial (Plasmodium falciparum (isolate 3D7)) (UniProt Q08210). Nature of the assay: PfDHODH enzyme inhibitors, primary screen, biochemical, C-terminal His tag, absorbance 600 nm (AID 1175).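 Also: recombinant parasite enzyme with a five histidine tag at its C terminus; test concentration not given here.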 To be noted: DCIP absorbance 600 nm, higher = more signal, called active from +8 up or from −8 down.
Dihydroorotate dehydrogenase (quinone), mitochondrial (Plasmodium falciparum (isolate 3D7)), sequence (Q08210 whole entry, looked up): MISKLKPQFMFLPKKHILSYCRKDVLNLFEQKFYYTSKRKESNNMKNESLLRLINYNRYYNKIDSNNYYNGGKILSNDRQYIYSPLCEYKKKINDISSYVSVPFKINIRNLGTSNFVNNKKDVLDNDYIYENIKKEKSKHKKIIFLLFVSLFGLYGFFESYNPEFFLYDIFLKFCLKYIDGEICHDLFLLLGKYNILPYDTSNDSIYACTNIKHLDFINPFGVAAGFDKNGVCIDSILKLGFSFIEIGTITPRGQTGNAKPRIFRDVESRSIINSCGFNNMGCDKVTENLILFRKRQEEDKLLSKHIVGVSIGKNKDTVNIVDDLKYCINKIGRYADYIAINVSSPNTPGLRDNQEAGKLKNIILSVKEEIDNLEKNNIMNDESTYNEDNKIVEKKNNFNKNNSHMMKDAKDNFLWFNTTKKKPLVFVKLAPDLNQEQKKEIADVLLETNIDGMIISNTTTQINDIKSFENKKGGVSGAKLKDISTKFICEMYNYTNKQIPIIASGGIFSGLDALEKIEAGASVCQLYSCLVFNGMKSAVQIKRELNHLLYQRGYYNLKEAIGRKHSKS
Assay [5] is described as follows: P. aeruginosa biofilm formation inhibitors, primary screen, strain PAO1, LB-PBS medium, absorbance 600 nm (AID 1176). Also: test concentration not given here. To be noted: P. aeruginosa PAO1 growth/biofilm, A600, 12 h; higher = more signal.
Assay [6] in a line: S. cerevisiae RM11-1a growth modifiers, primary screen, strain RM11-1a, OD600, basal, 24 h (AID 1177).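 Also: cultures grown under basal conditions with no added stressor; test concentration not given here.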 As to conditions: OD600, 24 h, higher = more signal, called active from +8 up or from −8 down.
Assay [7] is described as follows: E. coli acrAB mutant growth effects, primary screen, E. coli filamentation inducers, strain DRC39, OD650, 24 h (AID 1178).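 Also: growth measured as culture turbidity by optical density at 650 nm; test concentration not given here.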 As to conditions: higher = more signal, called active from +8 up or from −8 down.
The nature of assay [8]: E. coli acrAB mutant growth effects, primary screen, E. coli filamentation inducers, strain DRC39, OD650, 48 h (AID 1179).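 Also: screen aims at cell division blockers that make cells filament.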 As to conditions: E. coli DRC39 delta-acrAB growth, higher = more signal, called active from +8 up or from −8 down.
The nature of assay [9]: RPMI8226 myeloma cell viability, profiling panel, resazurin fluorescence, basal, 24 h, PK04 Diversity Set (AID 1180).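 Also: RPMI8826 multiple myeloma cell line at 5000 cells per well; test concentration not given here.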 To be noted: higher = more signal.
For assay [10], the target named is E3 ubiquitin-protein ligase XIAP (Homo sapiens) (UniProt P98170). As to the kind of experiment: XIAP binders, primary screen, biophysical, small-molecule microarray, fluorescence 635 nm (AID 1181).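 Also: score merges 667 nm emission and signal to noise over triplicate slides.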 To be noted: small-molecule microarray binding, higher = more signal.
E3 ubiquitin-protein ligase XIAP (Homo sapiens), sequence (P98170 whole entry, looked up): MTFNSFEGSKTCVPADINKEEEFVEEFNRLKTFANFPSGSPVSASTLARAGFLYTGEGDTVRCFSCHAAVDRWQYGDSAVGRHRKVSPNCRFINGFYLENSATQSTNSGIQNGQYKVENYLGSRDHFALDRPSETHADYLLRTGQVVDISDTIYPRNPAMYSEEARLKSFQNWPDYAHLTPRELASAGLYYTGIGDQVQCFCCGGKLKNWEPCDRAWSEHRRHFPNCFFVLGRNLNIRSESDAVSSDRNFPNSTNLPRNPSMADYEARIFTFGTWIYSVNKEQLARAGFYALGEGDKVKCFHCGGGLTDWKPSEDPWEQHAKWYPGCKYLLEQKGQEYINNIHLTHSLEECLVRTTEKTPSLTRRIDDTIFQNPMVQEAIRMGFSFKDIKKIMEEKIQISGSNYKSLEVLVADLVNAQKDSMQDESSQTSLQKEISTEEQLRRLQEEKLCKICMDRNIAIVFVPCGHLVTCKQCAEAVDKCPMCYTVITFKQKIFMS

Molecules are shown by their SMILES. Active and inactive are the calls of the source. Unless noted, no rule for the calls is given here.

For the molecule `C=C(CCCC)/C(=C/C[C@@H](OC(C)=O)c1ccccc1OCCO)c1cc(C(=O)OC)ccc1OC`, the z-score was 0.937 in assay [1]; -0.746 (inactive) in [2]; -0.909 (inactive) in assay [3]; 0.367 (inactive) in assay [5]; 0.724 (inactive) in assay [6]; 1.5 (inactive) in [7]. Besides, the z-score is 1.04 (inactive) in [8] and 0.627 in assay [9]. Moreover, the composite z-score is -0.04 (inactive) in assay [4] and -0.02 in [10].
Take `CCOC(=O)C[C@H]1[C@H](OC(=O)c2cc3ccccc3oc2=O)[C@@H](NC(=O)CC(C)C)c2cc(OCCCO)ccc2N1C(=O)c1ccccc1`: the z-score was -0.683 in [1]; -1.9 (inactive) in assay [2]; 0.338 (inactive) in assay [3]; -1.39 (inactive) in assay [5]; -0.544 (inactive) in [6]; 1.94 (inactive) in assay [7]. Also, the z-score in [8] was 1.08 (inactive); in assay [9], -0.0988. For the same molecule, the results for the composite z-score in assay [4] and in assay [10] were -2.94 (inactive) and -0.117, respectively.
In the case of `CC(C)[Si](C#CCCCC#N)(Oc1ccccc1Br)C(C)C`, the z-score in assay [1] was -0.192; in [2], -3.82 (inactive); in assay [3], 0.456 (inactive); in assay [5], 0.313 (inactive); in assay [6], -0.218 (inactive); in assay [7], -0.9 (inactive). For the same molecule, the z-score in assay [8] is -0.832 (inactive); in assay [9], -0.193. Besides, the results for the composite z-score in assay [4] and in [10] were 0.0781 (inactive) and -0.0525, respectively.
Turning to `O=C1[C@H]2C=C(Br)[C@H](C[C@@H]2OCCCCCCO)[C@@]12CO2`, the z-score in assay [1] is -0.629; in [2] it was -1.3 (inactive); in assay [3], -1.43 (inactive); in assay [5] it was 0.756 (inactive); in assay [6], 0.414 (inactive); in assay [7], -0.748 (inactive). In addition, the z-score in assay [8] is -0.602 (inactive); in [9], -0.899. The composite z-score is 0.571 (inactive) in [4] and -0.395 in assay [10].
As to `COc1cc(CO)cc(I)c1O[C@H]1C=C(C(=O)NCCO)C[C@@H](N(C(=O)c2cc3ccccc3oc2=O)C2CCCCCC2)[C@@H]1O`, the z-score in [1] was -0.163; in assay [2], -1.66 (inactive); in assay [3] it was 1.11 (inactive); in assay [5] it was -0.377 (inactive); in [6] it was -0.0819 (inactive); in [7], 2.12 (inactive). The z-score in assay [8] was 0.435 (inactive); in [9], -0.335. Further, the composite z-score in assay [4] is -0.346 (inactive); in assay [10], -0.154.
On to `COCCOC(=O)N1C(=O)[C@@]2(c3ccccc31)[C@H](C(=O)N1CCCCCCC1)[C@H]1C(=O)O[C@H](c3ccccc3)[C@H](c3ccccc3)N1[C@@H]2c1ccc(OCCO)cc1`, for which the z-score in [1] was -0.329; in [2], 1.79 (inactive); in [3], -0.44 (inactive); in assay [5], 2.29 (inactive); in [6] it was 2.47 (inactive); in [7] it was -0.643 (inactive). Also, the z-score was -0.623 (inactive) in [8] and -0.281 in [9]. The composite z-score in assay [4] is 1.15 (inactive); in [10] it was 2.5.
For the molecule `O=C1NC(=O)C2C1C=CC(C(O)C=Cc1ccc([N+](=O)[O-])cc1)N2Nc1ccc(Cl)cc1Cl` (stereo not given), the z-score in [1] was -1.22; in [2], -6.66 (inactive); in assay [3] it was -1.19 (inactive); in [5], 0.807 (inactive); in assay [6] it was 0.379 (inactive); in assay [7] it was 0.178 (inactive). Further, the z-score in [8] is -1.04 (inactive); in [9] it was -0.615. Further, the composite z-score in assay [4] was 0.139 (inactive); in assay [10] it was -0.197.
In the case of `CCOC(=O)C[C@H]1[C@H](OC(=O)c2ccc(-c3ccccc3)cc2)[C@@H](NC(=O)c2ccccc2)c2cc(OCCCO)ccc2N1C(=O)c1ccc2ccccc2n1`, the z-score in [1] was -0.471; in [2], 0.171 (inactive); in assay [3], -0.397 (inactive); in assay [5], -0.17 (inactive); in assay [6], -0.888 (inactive); in assay [7], 0.27 (inactive). For the same molecule, the z-score is 0.256 (inactive) in assay [8] and -0.258 in assay [9]. Also, the composite z-score in [4] is -0.12 (inactive); in assay [10] it was 0.132.
Take `O=C(O)[C@H](Cc1ccccc1)n1cc(-c2ccccc2)nn1`: the z-score in assay [1] is 0.562; in [2], 0.0419 (inactive); in [3] it was 0.0284 (inactive); in assay [5], 0.738 (inactive); in assay [6], -0.14 (inactive); in assay [7], -0.0353 (inactive). For the same molecule, the results for the z-score in [8] and in assay [9] were -0.202 (inactive) and -0.46, respectively. Further, the composite z-score is -0.0341 (inactive) in [4] and 0.0812 in assay [10].
On to `COCCCNC(=O)[C@]1(Cc2ccccc2)N=C(c2ccc(OCCCO)cc2)O[C@@H]1c1ccccc1CN=[N+]=[N-]`, for which the z-score in [1] was -0.316; in assay [2], -1.29 (inactive); in assay [3] it was -0.491 (inactive); in [5] it was 1.8 (inactive); in assay [6] it was 0.0435 (inactive); in assay [7], 0.228 (inactive). Also, the z-score in assay [8] is 1.55 (inactive); in [9], -1.08. The composite z-score in [4] was -0.925 (inactive); in assay [10] it was 0.0136.
As to `Cc1ccc(C2C3C(=O)CC4C(=O)N(c5ccccc5)C(=O)C4C3CN2S(=O)(=O)c2ccc(C)cc2)cc1` (stereo not given), the z-score was -0.419 in assay [1]; 1.05 (inactive) in assay [2]; -0.936 (inactive) in [3]; 0.201 (inactive) in [5]; 1.24 (inactive) in [6]; -0.478 (inactive) in assay [7]. In addition, the z-score in assay [8] was 0.384 (inactive); in assay [9], -0.82. Moreover, the results for the composite z-score in assay [4] and in assay [10] were -0.274 (inactive) and -0.173, respectively.

Source of the values: PubChem BioAssay.
